# Experimental data: paper PMC7826789 (International Journal of Molecular Sciences, 2021)
# Experiments:
# Settings in all cases: Compound Concentration (nM):1000
# [1] = system: TNK1
# [2] = system: TNK2
# [3] = system: TNNI3K
# [4] = system: T1, TRKA
# T1 construct: gene NTRK1
# [5] = system: T2, TRKB
# T2 construct: gene NTRK2
# [6] = system: TRPM6
# [7] = system: TSSK1B
# [8] = system: TSSK3
# [9] = system: TTK
# [10] = system: T3, TRKC
# T3 construct: gene NTRK3
# 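Also: KINOMEscan scanMAX binding as percent activity remaining versus control; lower means stronger binding.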
SMILES,Percent Control [1] [%],Percent Control [2] [%],Percent Control [3] [%],Percent Control [4] [%],Percent Control [5] [%],Percent Control [6] [%],Percent Control [7] [%],Percent Control [8] [%],Percent Control [9] [%],Percent Control [10] [%]
COc1ccc(COc2ccc(Cc3cnc(N)nc3N)cc2OC)cc1 [GW632580X],73,77,90,4.2,0.9,89,100,83,85,
O=C(Nc1n[nH]c2nc(-c3ccc(O)cc3)c(Br)cc12)C1CC1 [SB-725317],100,100,100,65,100,100,100,100,97,100
Cl.O=C(O[C@H]1CN[C@H](C#Cc2cc3ncnc(Nc4ccc5c(cnn5Cc5ccccc5)c4)c3s2)C1)N1CCOCC1 [GSK200398A],99,97,55,70,87,96,100,93,100,95
NS(=O)(=O)c1ccc(Nc2ncc(-c3ccccc3)o2)cc1 [GW572399X],100,100,100,55,72,100,100,100,78,78
COc1cc(C)c(N(C)C(=O)CN(C)C)cc1Nc1nc(Nc2cccc(F)c2C(N)=O)c2cc[nH]c2n1 [GSK2219385],83,100,100,87,100,100,100,100,71,100
C[C@@H](Oc1cc(-n2cnc3ccc(OC4CCN(C)CC4)cc32)sc1C(N)=O)c1ccccc1Cl [GSK579289A],76,86,100,49,82,88,71,100,69,91
CC1=C(C(=O)Nc2ccc3[nH]ncc3c2)C(c2ccc3ccccc3c2)CC(=O)N1 (stereo not shown) [GSK270822A],68,62,100,66,73,82,97,43,92,63
COc1ccccc1-c1cc(/C=C2\C(=O)Nc3ncc(Br)cc32)cc(Br)c1O [GW442130X],97,100,100,7.2,22,100,75,97,97,44
NS(=O)(=O)c1ccc(N/N=C2\C(=O)Nc3ccc(C(=O)NCCc4c[nH]cn4)cc32)cc1 [GW300660X],100,100,92,20,52,100,100,100,11,57
COc1cc(N2CCN(C(C)C)CC2)ccc1Nc1nc(Nc2ccc(F)cc2C(=O)NC[C@@H](O)CO)c2cc[nH]c2n1 [GSK1392956A],18,67,100,86,91,82,42,83,4.9,89
COC(=O)Nc1nc2ccc(Oc3ccc(NC(=O)Nc4cc(C(F)(F)F)ccc4F)cc3)cc2s1.Cl [GW693917A],37,95,61,4.8,6.2,73,92,82,80,4.5
COc1cc(C=NNc2ncnc3c2cnn3-c2ccccc2)ccc1O [GW513184X],67,100,84,66,100,100,98,100,100,99
COc1cccc(-n2ncc3c(N/N=C/c4ccncc4)ncnc32)c1 [GW784752X],88,100,51,65,73,89,100,90,88,85
NS(=O)(=O)c1ccc(N/N=C2\C(=O)Nc3ccc(-c4cnco4)cc32)cc1 [GW276655],52,66,100,15,39,89,100,100,20,38
CC1=C(C(=O)Nc2ccc3[nH]ncc3c2)C(c2ccc(Cl)c(Cl)c2)CC(=O)N1 (stereo not shown) [GSK299115A],82,79,100,72,97,87,93,77,89,68
CN1CCN(C(=O)c2ccc(NC(=O)Nc3ccc(N(C)c4ccnc(Nc5ccc(CS(C)(=O)=O)cc5)n4)cc3)cc2)CC1.Cl [GW830263A],6.7,6.5,92,7.1,11,91,96,75,61,2
Cc1cc(O)cc(C)c1/C=C/c1cncc(C(N)=O)c1 [GW435821X],100,100,67,98,94,100,100,100,90,100
CN(C)CCNC(=O)Nc1ccc(N(C)c2ccnc(Nc3ccc(CS(C)(=O)=O)cc3)n2)cc1.Cl [GW830900A],39,75,97,16,34,100,100,83,68,57
CCn1c(-c2nonc2N)nc2c(C#CC(C)(C)O)nc(OCCNC)cc21.Cl [GSK949675],100,100,100,100,100,100,90,14,91,100
COc1ccc2c(-c3ccnc(Nc4cccc(OC(F)(F)F)c4)n3)cnn2n1 [GW810372X],100,100,100,55,92,92,100,86,94,91
